Pf growth 96h – inhibits malaria parasite growth, 96 h. P. falciparum luciferase reporter growth, 96 h. Potency, µM (titrated, usually from 28.7 µM), hits mostly inhibitors. hit rate 6.9% among 320,000
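Cell-based qHTS: luciferase-tagged P. falciparum in erythrocytes (2% hematocrit, 0.05% parasitemia final) incubated with compounds for 96 hours, 37 C, 5% CO2; luciferase detection reagent then added and luminescence measured.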
CHX counter – counter-screen hit for Shiga toxin inhibitors, cycloheximide. hit rate 12% among 300,000. AID 2314. cell reporter, cycloheximide protein synthesis inhibition counterscreen. max response, %; in the data active = max response mostly above about 13%, no sharp cut-off; inactive = mostly below about 14%; also: read at 38.3 µM for the half of the compounds with a filed dose
LmPK inhibitor – blocks Leishmania mexicana pyruvate kinase activity. Q27686. purified LmPK, Kinase-Glo ATP luminescence, 1 h. Potency, µM (series often up to 57.5 µM), actives largely listed as inhibitors. hit rate 0.37% among 290,000
Target sequence (Q27686 whole entry, looked up): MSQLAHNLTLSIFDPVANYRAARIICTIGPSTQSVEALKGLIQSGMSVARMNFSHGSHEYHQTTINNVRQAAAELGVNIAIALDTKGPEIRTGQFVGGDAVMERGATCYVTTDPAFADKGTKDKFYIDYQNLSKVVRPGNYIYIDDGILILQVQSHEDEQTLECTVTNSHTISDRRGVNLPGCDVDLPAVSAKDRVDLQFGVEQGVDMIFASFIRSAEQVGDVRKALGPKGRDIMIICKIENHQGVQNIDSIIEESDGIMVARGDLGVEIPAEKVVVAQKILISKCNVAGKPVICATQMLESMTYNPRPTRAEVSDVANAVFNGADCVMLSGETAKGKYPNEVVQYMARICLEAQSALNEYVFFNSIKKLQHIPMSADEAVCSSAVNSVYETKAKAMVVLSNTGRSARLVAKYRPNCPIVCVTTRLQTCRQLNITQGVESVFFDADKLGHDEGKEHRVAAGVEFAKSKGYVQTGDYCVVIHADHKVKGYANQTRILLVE
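Purified LmPK (0.1 nM) with 0.5 mM PEP and 0.1 mM ADP in imidazole buffer pH 7.2 with MgCl2/KCl, 1 h at room temperature. ATP formed was read by luciferase luminescence and normalized to no-enzyme and uninhibited controls.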
Pf growth 48h – P. falciparum growth inhibition at 48 hours (one generation) | hit rate 5.9% among 310,000 | AID 504832 | P. falciparum luciferase growth in erythrocytes, 48 h | Potency, µM (top dose mostly 28.7 µM), actives largely listed as inhibitors
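Growth was read as firefly luciferase luminescence after a 48 h, 37 C, 5% CO2 exposure of compounds to reporter-bearing P. falciparum cultures (0.1% parasitemia, 2% hematocrit final) in Albumax-supplemented RPMI 1640.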
Shiga inhibitor – blocks Shiga toxin action in Vero cells | hit rate 9.2% among 290,000 | Vero cells, Shiga toxin protein synthesis inhibition reporter | inhibition, % at 38.7 µM; in the data active = inhibition mostly above about 28%, no sharp cut-off; inactive = mostly below about 43%
Each line names hits and unclear results; the compound was inactive in the other large screens. Only some compounds are listed: those with a hit (about 22% of all), similar ones and a draw of the others. Unless noted, calls follow the shape of the dose curve; as a rule, active = well fitted inhibition curve with a large enough effect; inconclusive = small, poorly fitted or top-dose-only effect, or another doubt; inactive = no such curve, though single readings can be large or run the other way.

OC(COc1ccc2c(c1)CCC2)Cn1cnc2ccccc21 (configuration not stated)	Pf growth 48h 10µM, Shiga inhibitor 74
CC1=C(C(=O)Nc2ccccc2C)C(c2cccnc2)n2nc(CCCO)nc2N1 (configuration not stated)	none (no result: Pf growth 96h)
COc1ccccc1CNC(=O)C(=O)NCC1CCCN1S(=O)(=O)c1cccs1 (configuration not stated)	Pf growth 48h 12µM (no result: CHX counter, LmPK inhibitor, Shiga inhibitor)
Oc1cccc(/C=N/N(Cc2ccccc2)c2ccccc2)c1	Pf growth 96h inconclusive, Pf growth 48h 6.6µM
O=C(COC(=O)C12CC3CC(CC(O)(C3)C1)C2)NCc1ccco1	none (no result: Pf growth 96h, LmPK inhibitor, Pf growth 48h)
COc1cc(-c2cc(C(=O)Nc3c(Cl)cc(Cl)cc3Cl)c3ccccc3n2)cc(OC)c1OC	Pf growth 96h inconclusive, Pf growth 48h 13µM
Cc1ccc(S(=O)(=O)N(CC(=O)c2ccccc2)C(=O)N2CCN(C)CC2)cc1	none (no result: CHX counter, LmPK inhibitor, Shiga inhibitor)
COc1ccc(CCN2C(=NC(C)=O)SC3CS(=O)(=O)CC32)cc1OC (configuration not stated)	none
Cn1cc(/C=N/n2cnc3scc(-c4ccccc4)c3c2=O)c2ccccc21	Pf growth 96h 3.3µM
Cc1ccnn1CC(=O)N/N=C/c1ccc([N+](=O)[O-])s1	Pf growth 96h 7.38µM, Pf growth 48h inconclusive
O=C(NC1C2CC3CC(C2)CC1C3)c1ccc(Br)o1 (configuration not stated)	Pf growth 48h inconclusive
COc1ccccc1NC(=O)c1cc(S(=O)(=O)N2CCCCCC2)ccc1F	Pf growth 96h inconclusive, Pf growth 48h inconclusive
CCS(=O)(=O)NCc1cn2c(C)csc2n1	none
COc1ccc(NC(=O)CSCC(=O)N2CCN(C(=O)c3ccco3)CC2)cc1	Pf growth 96h inconclusive (no result: CHX counter, LmPK inhibitor, Shiga inhibitor)
CCC1OC(=O)C(C)C(OC2C[C@@](C)(OC)C(O)C(C)O2)C(C)C(O[C@@H]2OC(C)CC(N(C)C)C2O)[C@](C)(O)CC(C)C(=NOCOCCOC)C(C)C(O)[C@]1(C)O (some centres not stated)	Pf growth 96h 7.38µM, Pf growth 48h inconclusive (no result: CHX counter, LmPK inhibitor, Shiga inhibitor)
CN(C)CCCN(C(=O)c1ccc(S(=O)(=O)N2CCc3ccccc32)cc1)c1nc2ccc(F)cc2s1	Pf growth 96h inconclusive, Pf growth 48h inconclusive
Cc1cccnc1NC(=S)NC(=O)c1cccs1	CHX counter 59, Shiga inhibitor 191
CCc1nnc(NC(=O)c2ccc(OC)cc2OC)s1	CHX counter 38, Shiga inhibitor 66
Cc1ccc(N=CN(C)C=Nc2ccc(C)cc2C)c(C)c1	none (no result: CHX counter, LmPK inhibitor, Shiga inhibitor)
CC1CC(C)CN(CCCn2c(=S)[nH]c3ccccc3c2=O)C1 (configuration not stated)	none (no result: Pf growth 48h)
CCCCNC(=O)c1onc(CS(=O)(=O)c2ccccn2)c1C(=O)NCCCC	Pf growth 96h 14.7µM, Pf growth 48h inconclusive (no result: CHX counter, LmPK inhibitor, Shiga inhibitor)
CCN(CC)CC(O)CN1C(=O)NC(C)(C)C1=O (configuration not stated)	none
O=S(=O)(c1ccc(F)cc1)N1CCN(C(=S)NCCc2ccccc2)CC1	Pf growth 96h inconclusive, Pf growth 48h 1.85µM
Cc1oc2c(CN3CCC(C)CC3)c(O)ccc2c(=O)c1-c1ccccc1	Pf growth 96h 4.1µM, Pf growth 48h 2.9µM
CCOC(=O)c1c(C)[nH]c(C(=O)CSc2ccccc2)c1C	CHX counter 43, Shiga inhibitor 53
CCc1nc(NCCCn2ccnc2)c2oc3ccccc3c2n1	Pf growth 96h 13.1µM, Pf growth 48h inconclusive
COc1cccc(-c2nc(NCc3ccccc3)c3ccccc3n2)c1O	Pf growth 96h inconclusive, Pf growth 48h 15µM
CCOC(=O)c1ccc(N2C(=O)c3n[nH]c(C)c3C2c2ccc(OC)cc2OC)cc1 (configuration not stated)	Pf growth 96h 12µM, Pf growth 48h inconclusive
NS(=O)(=O)c1ccc(NC(=O)COC(=O)COc2ccccc2)cc1	none
CCn1c(-c2sc(-c3ccccc3)nc2C)n[nH]c1=S	none
O=C(c1cc2ccccn2n1)N1CCN(c2cccc(C(F)(F)F)c2)CC1	Pf growth 96h 9.3µM
CC12CCC(C(=O)NC3CCCCC3)([C@H](Br)C1=O)C2(C)C (some centres not stated)	none
O=C(CN(C(=O)CCC(=O)Nc1nccs1)c1ccc(F)cc1)NCc1ccccc1	none
CC1=NN(C(N)=S)C(=O)C1N=Nc1ccccc1 (configuration not stated)	Pf growth 48h inconclusive
CC(=O)Oc1ccc(N2C(=O)C3C(C2=O)C(C(=O)c2ccc(Cl)cc2)N2CCCC32)cc1 (configuration not stated)	CHX counter 28.7
O=C(Nc1cccnc1)c1ccc2ccccc2c1O	Pf growth 96h 0.47µM, CHX counter 33, Shiga inhibitor 39
O=C(NC(=S)NCCc1ccccn1)c1ccccc1	CHX counter 58, Shiga inhibitor 95
N#Cc1c(/N=C/c2cc3ccccc3s2)sc2c1CCC2	CHX counter 20, Shiga inhibitor 33
Cc1ccc2nc3c(c(Nc4ccccc4)c2c1)CCC3	Pf growth 96h 9.28µM, Pf growth 48h inconclusive
Cc1ccc(S(=O)(=O)Nc2cccc(Cl)c2)cc1NC(=O)c1cccnc1	Pf growth 48h inconclusive
COc1ccc(C(=O)Nc2ccc(NC(=O)c3ccccn3)cn2)cc1	Shiga inhibitor 78
COc1cccc(NC(=O)CN(C)C(=O)CSc2ncnc3sc(C)c(C)c23)c1	none (no result: CHX counter, LmPK inhibitor, Shiga inhibitor)
COc1cc(OC)c(C(=O)N/N=C/c2ccoc2)cc1OC	none
Oc1ccc(Br)cc1-c1ccn[nH]1	Shiga inhibitor 42.4
O=C(/C=C/c1cccc(Cl)c1)NCc1cccs1	Pf growth 96h inconclusive, CHX counter 38, Shiga inhibitor 41
Cn1cc(CN2CC3C[C@@H]4CC2C[C@H](C3)C4)c(-c2ccc3c(c2)OCCO3)n1	Pf growth 96h 11.7µM
COc1cc(C(=O)Nc2nnc(C3CC3)s2)ccc1OCc1c(C)noc1C	Pf growth 96h inconclusive, Pf growth 48h inconclusive
CCN(CC)S(=O)(=O)c1ccc(C)c(NC(=O)CSc2nc3ccccc3[nH]2)c1	Pf growth 96h inconclusive, Pf growth 48h inconclusive
Cc1nc(NC(=O)Nc2ccc(Cl)cc2)sc1C	Pf growth 96h inconclusive, CHX counter 26.6, Shiga inhibitor 40.5
Cc1cc(C)nc(/N=C(\N)Nc2ccc([N+](=O)[O-])cc2)n1	none
CC(=O)c1ccc(N=C2NC(=O)C(CO)(CO)S2)cc1	Pf growth 96h inconclusive
CN(CCC1CCCCO1)C(=O)CCc1nnc(C2CCCCC2)o1 (configuration not stated)	Pf growth 96h inconclusive, CHX counter 31.5, Shiga inhibitor 40.2
COc1cccc(NC(=O)COC(=O)c2ccc3c(c2)OCO3)c1	none (no result: CHX counter, LmPK inhibitor, Shiga inhibitor)
COc1cc(OC)c2c(-c3ccccc3)cc(=O)oc2c1C(CCN1CCCCC1)c1ccc(N(C)C)cc1 (configuration not stated)	Pf growth 96h inconclusive, Pf growth 48h 10µM
